# Screening results from PubChem BioAssay.
# A selection follows.
# aSyn 5UTR act = Activators working through SNCA 5'UTR binding (MLPCN) | alpha-synuclein 5'UTR reporter, activators screen | activity score, % (tested at 7.5 µM), hits read low | 300,000 tested, 7.1% active | AID 1814; in the data active = activity score below about -60%
# An asterisk follows results filed as active.
SMILES,aSyn 5UTR act
C(=N\NCc1ccccc1)/c1ccc2nccnc2c1,-106*
CCC1CCCCN1CC(O)Cn1c2ccccc2n2c(=O)cc(C)c(C#N)c12 (stereo not drawn),-64*
CCC(=NCCc1c(C)[nH]c2ccc(C)cc12)C1=C(O)CC(c2ccccc2)CC1=O (stereo not drawn),104
CCOc1ccccc1OCC(=O)N/N=C(\C)Cc1ccc(OC)cc1,87
O=C(c1ccco1)N1CCN(c2nc3ccsc3c(=O)s2)CC1,-98*
CC1(C)Cc2nc3sc(C(=O)NCCCO)c(N)c3cc2CO1,-69*
C#CCSc1nnc(-c2sc(-c3ccccc3)nc2C)n1C,-67*
Cc1ccc(C(=O)Nc2cccc(C(F)(F)F)c2)cc1NC(=O)c1ccno1,95
COCCN1CN=C(Nc2nc3ccccc3o2)NC1,-83*
CC(=O)Nc1ccc(Nc2c3c4c(cccc4n(C)c2=O)C(=O)c2ccccc2-3)cc1,59
CN1CCN(c2ccc(NC(=O)Cc3ccccc3)cc2)CC1,-68*
Cc1ccc(N2C(=O)c3cccc4c([N+](=O)[O-])ccc(c34)C2=O)c2cccnc12,56
Nc1ccc(SCc2nc3cccc4c3n2CCC4)cc1,-99*
Cc1ccc(NCCC(=O)c2ccccc2)cc1Cl,-134*
O=C(NCCc1cccs1)C1CC(c2ccc([N+](=O)[O-])cc2)=NO1 (stereo not drawn),-157*
Cc1cccc(NC(=S)NC(=O)c2oc3ccccc3c2C)n1,-144*
CC(=O)Nc1ccc(/C=C2\CCc3ccccc3C2=O)cc1,-118*
CC1=NN(c2ccccc2)C(=O)/C1=C/c1c(O)n(-c2ccc(F)c(Cl)c2)[nH]c1=O,-105*
CCOC(=O)c1ccc(N2Cc3ccccc3C2=NC(=O)c2cccc([N+](=O)[O-])c2)cc1,-212*
COc1ccccc1C(=O)NNC(=O)c1ccccc1F,-97*
CCCS(=O)(=O)c1nc(S(=O)(=O)c2ccc(C)cc2)c(N2CCN(C)CC2)s1,-69*
CC(C)N1CCc2c(sc(NC(=O)c3ccc4ccccc4c3)c2C(N)=O)C1,-97*
COc1ccc(/C=C/C(=O)Nc2cc(C)on2)cc1,-216*
N#Cc1ccc(-c2cn3c(n2)SCC3)cc1,-144*
Cc1ccc2nc(N(CCCN(C)C)C(=O)c3ccc(S(=O)(=O)N4CCc5ccccc5C4)cc3)sc2c1,88
SMILES,aSyn 5UTR act
NC(=O)c1oc2ccccc2c1NC(=O)c1nc2ccccc2s1,-121*
CCOc1ccc2nc(SCC3CC3(Cl)Cl)[nH]c2c1 (stereo not drawn),-153*
Cc1oc(-c2ccc(-c3ccccc3)cc2)nc1CN(CCO)C(C)C,-182*
O=C(Nc1ccc(SC(F)F)cc1)c1ccc(F)cc1,-163*
Cc1nn(-c2ccccc2)c(C)c1Cc1ccc(O)cc1,-117*
N#Cc1c(/N=C/N2CCOCC2)sc2c1CCCCC2,-122*
COc1cc(C=O)ccc1OCc1ccccc1Br,-202*
CC(C)OC(=O)/C(C#N)=C/c1cn(Cc2ccccc2)c2ccccc12,75
CN1CCN(c2ccc(-c3cccc(NC(=O)COc4ccccc4)c3)nn2)CC1,-70*
CC(C)(C)c1csc(N/N=C/c2cccnc2)n1,-173*
CCN1C(=O)/C(=C\N2CCCCCC2)SC1=S,-112*
C=C(C)CSc1nc2nc(C)c(Br)cc2[nH]1,-73*
CCc1ccc(Nc2nnc(SCC(=O)Nc3cccc(S(=O)(=O)NC4=NCCCCC4)c3)s2)cc1,-147*
c1ccc2c(CCNc3ncnc4nc[nH]c34)c[nH]c2c1,-73*
CCOC(=O)c1sc2nc3c(cc2c1N)C(=O)CC(C)(C)C3,-126*
CCCC/C(=N\NC(=O)c1ccc(Br)o1)c1ccccc1,-69*
CCCS(=O)(=O)NCc1cn2c(C)csc2n1,-112*
CC(C)(C)c1ccc(NC(=O)COC(=O)C2=COCCO2)cc1,-90*
Cc1ccc(C(=O)O/N=C(\N)c2ccc(Br)cc2)cc1,-215*
C/C(=N\NC(=O)c1ccc(F)cc1)c1ccc(NC(=O)Cc2ccccc2)cc1,-75*
COc1ccccc1-c1cc(C(=O)Nc2ccc(F)cc2F)no1,-155*
COc1ccc(-c2csc(Nc3cccnc3)n2)cc1,-180*
CCn1c(COc2ccccc2C)nc2ccccc21,-131*
C=CCNc1nc(-c2cc3ccccc3o2)cs1,-73*
Nc1ccc2oc(=O)c3ccccc3c2c1,-174*
SMILES,aSyn 5UTR act
Cc1ccc(S(=O)(=O)Nc2cccc(-c3ccc(N4CCCCCC4)nn3)c2)cc1C,-117*
CCCSc1nnc(-c2c[nH]c3ccccc23)n1C,-78*
CCn1cc(Cl)c(C(=O)Nc2ccc(OC)c(OC)c2)n1,-66*
O=C(COc1ccc(Br)cc1)N1CCc2ccccc21,-100*
Cc1cccc(C)c1NC(=O)COC(=O)c1cccc2c1C(=O)c1ccccc1C2=O,68
O=C(c1ccccc1)[C@H]1[C@H](c2ccccc2)[C@@]2(N=C(c3ccccc3)OC2=O)C2c3ccccc3C=NN21 (stereo partly drawn),-110*
Clc1ccc(-c2cn3c(n2)-c2ccccc2C3)cc1Cl,-67*
O=C(N/N=C/c1cccc([N+](=O)[O-])c1)c1cccs1,-84*
Cc1ccc(NC(=O)/C(CN(C)C)=N\O)cc1,-89*
Cc1ccc(N=Nc2ccc(O)c3ncccc23)cc1,86
Cc1ccccc1NC(=O)c1ccc(CSc2ncccn2)cc1,-83*
O=C(COc1ccc(Cl)cc1Cl)NC(=O)N1CCCCC1,-121*
CCCNc1nc(C)nc2c1cnn2CCc1ccccc1,-105*
COc1ccc(-c2csc(NNC3=NCCCCC3)n2)cc1,-63*
O=C(/C=C/c1ccccc1[N+](=O)[O-])NCCN1C(=O)S/C(=C\c2ccc(F)cc2)C1=O,-113*
O=C(Nc1ccc(Cl)c(Cl)c1)N1CCCCCC1,-140*
CCOc1ccc(-c2csc3nc[nH]c(=O)c23)cc1,-154*
S=C(NNC(=S)Nc1ccccc1)Nc1ccccc1,-145*
Cc1ccccc1C(=O)O/N=C(\N)c1ccc([N+](=O)[O-])cc1,-127*
CC(C)Oc1cccc(C(=O)C2CCCN(C(=O)CCc3cnn(C)c3)C2)c1 (stereo not drawn),-77*
COc1ccc2nc(SCC(C)=O)c(C#N)cc2c1,-70*
CC(C)c1ccc(NC(=O)CCc2ccccc2)cc1,-389*
COC(=O)c1ccc(Cn2nc(C)cc2C)cc1,-71*
O=C(Nc1nc2ccsc2c(=O)s1)c1ccco1,-130*
COc1ccc(C=C2c3ccccc3C(=O)c3ccccc32)c(OC)c1,98
SMILES,aSyn 5UTR act
COc1ncccc1-c1nnn(-c2ccc(Cl)nc2)n1,-74*
COC(=O)c1c(NC(=O)c2ccc([N+](=O)[O-])o2)sc2c1CCN(C(C)C)C2,105
COc1ccccc1C(=O)Nc1ccc(N2CCN(S(C)(=O)=O)CC2)cc1,-76*
CCOc1cccc2sc(N(CCCN(C)C)C(=O)c3ccc(S(=O)(=O)N(C)Cc4ccccc4)cc3)nc12,56
Cc1cc(OCc2cc(C(=O)NC(C)c3c(C)nn(C)c3C)no2)cc(C)c1Cl (stereo not drawn),-114*
c1ccc2[nH]c(CSc3nccs3)nc2c1,-79*
CCSc1nnc(Nc2ccccc2)s1,-99*
N/C(=N\OC(=O)CCc1ccccc1)c1ccccc1Cl,-70*
Cc1ccnc(Nc2nc(-c3ccc(Cl)cc3)cs2)c1,-163*
COc1ccc(/C=N/NC(=S)Nc2ccccc2)cc1,-72*
O=C(N/N=C\C=C\c1ccc([N+](=O)[O-])o1)c1cccs1,-63*
CCn1c(C)nc2cc(C(=O)NNC(=S)Nc3ccccc3OC)ccc21,-74*
Clc1ccc2nc(N3CCCCC3)sc2c1,-148*
Cc1cccc(-c2nc3cc(NC(=O)C4CCCO4)ccc3o2)c1 (stereo not drawn),72
COc1ccc(-n2cc(-c3ccccc3)[nH]c2=S)cc1,-91*
